Measurements published in PubChem BioAssay (NCATS).
Records with an inconclusive call do not appear. The source made the active and inactive calls. The call rests on the fitted dose curve; in most records, active means well fitted inhibition curve with a large enough effect; inconclusive means small, poorly fitted or top-dose-only effect; inactive means flat fitted curve, though single readings scatter.

What was measured:
Test in all cases: qHTS profiling for inhibitors of Plasmodium falciparum proliferation (AID 504749); further: nearly all actives have a fitted effect of over 60% in size
Conditions in all cases: P. falciparum in erythrocytes, SYBR Green DNA, 72 h; series mostly up to 28.7 µM
CP335 = test system: CP335
How it was run: (§1)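 Quantitative HTS: compounds pinned into medium, infected erythrocytes added (0.3% parasitemia, 2.5% hematocrit), 72 h culture at 37 C under 5% CO2. Saponin/Triton lysis with SYBR Green I, overnight RT, then fluorescence read.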

DFO2036 = test system: DFO2036
How it was run: as §1

DIV14 = test system: DIV14
How it was run: as §1

DIV17 = test system: DIV17
How it was run: as §1

Dd2 = test system: Dd2
How it was run: as §1

FAB9 = test system: FAB9
How it was run: as §1

GB4 = test system: GB4
How it was run: as §1

ICS = test system: ICS
How it was run: as §1

P93_24 = test system: P93_24
How it was run: as §1

PC49 = test system: PC49
How it was run: as §1

DIV30 = test system: DIV30
How it was run: as §1

ECU = test system: ECU
How it was run: as §1

HB3 = test system: HB3
How it was run: as §1

JCK = test system: JCK
How it was run: as §1

N140 = test system: N140
How it was run: as §1

P94_40 = test system: P94_40
How it was run: as §1

PAD = test system: PAD
How it was run: as §1

PC15 = test system: PC15
How it was run: as §1

PC26 = test system: PC26
How it was run: as §1

SC27B = test system: SC27B
How it was run: as §1

Measured: Potency
Potency means the concentration at half of the fitted maximal effect.

Oc1ccc(C(O)CNCCCCCCNCC(O)c2ccc(O)c(O)c2)cc1O (stereo not given)
inactive: DFO2036 | FAB9 | PC49
active: CP335 9.53 µM | DIV14 10.7 µM | DIV17 15.1 µM | Dd2 10 µM | GB4 13.5 µM | ICS 6.31 µM | P93_24 10 µM

CCOC(=O)c1ccc(O)cc1
inactive: all assays above

O=C1OC(OC(=O)c2cccnc2Nc2cccc(C(F)(F)F)c2)c2ccccc21 (stereo not given)
inactive: all assays above

O=C(CCCN1CCN(c2ccccn2)CC1)c1ccc(F)cc1
not listed: DIV14 | DIV17
inactive: all other assays above

CC1=C(CC(=O)O)c2cc(F)ccc2/C1=C\c1ccc(S(C)=O)cc1 (stereo not given)
not listed: ICS
inactive: all other assays above

CCCc1c(OCCCCc2nn[nH]n2)ccc(C(C)=O)c1O
not listed: PC49
inactive: all other assays above

CCn1cc(C(=O)O)c(=O)c2cnc(N3CCNCC3)nc21
not listed: ICS
inactive: all other assays above

Cc1ccc(C(C)C)cc2c(C)ccc1-2
not listed: DIV14 | DIV30
inactive: all other assays above

CCCCOC(=O)c1ccc(O)cc1
not listed: ICS
inactive: all other assays above

CCCn1cnc2c1c(=O)n(CCCCC(C)=O)c(=O)n2C
not listed: DIV17 | GB4 | ICS | P93_24
inactive: all other assays above

CCCCN(CCCC)CC(O)c1cc(Cl)cc2c1-c1ccc(Cl)cc1/C2=C/c1ccc(Cl)cc1 (stereo not given)
active: CP335 0.0239 µM | DFO2036 0.0126 µM | DIV17 0.0135 µM | DIV30 0.0067 µM | Dd2 0.0089 µM | ECU 0.0056 µM | FAB9 0.316 µM | HB3 0.0141 µM | ICS 0.0014 µM | N140 0.0045 µM | P93_24 0.0126 µM | P94_40 0.005 µM | PAD 0.0056 µM | PC15 0.0112 µM | SC27B 0.0112 µM

Oc1cn2c(n1)Nc1ccc(Cl)c(Cl)c1C2
not listed: ICS
inactive: all other assays above

O=C1c2c(O)cccc2Cc2cccc(O)c21
inactive: all assays above

NC(=O)N/N=C/c1ccc([N+](=O)[O-])o1
active: Dd2 10 µM | GB4 13.5 µM | HB3 11.2 µM | ICS 11.2 µM | N140 11.2 µM | P93_24 8.91 µM | SC27B 12.6 µM
inactive: FAB9 | JCK

C[C@]12C[C@H](O)[C@H]3[C@@H](CCC4=CC(=O)CC[C@@]43C)[C@@H]1CC[C@@H]2C(=O)CO
inactive: CP335 | DIV14 | DIV17 | DIV30 | GB4 | ICS | PC15 | PC26

CN1CCCCC1CCN1c2ccccc2Sc2ccc(S(C)=O)cc21 (stereo not given)
inactive: DFO2036 | ECU | FAB9 | HB3 | JCK | PAD | PC49
active: DIV14 7.57 µM | DIV17 12 µM | ICS 5.01 µM

CN1CCC[C@@H]1Cc1c[nH]c2ccc(CCS(=O)(=O)c3ccccc3)cc12
inactive: DFO2036 | FAB9 | HB3 | JCK | SC27B
active: DIV14 9.53 µM | DIV17 7.57 µM | Dd2 12.6 µM | ICS 7.08 µM

CC(C)(C)C(=O)C(Oc1ccc(Cl)cc1)n1ccnc1 (stereo not given)
active: DFO2036 12.6 µM | DIV14 13.5 µM | DIV17 13.5 µM | DIV30 12 µM | Dd2 11.2 µM | ECU 10 µM | GB4 13.5 µM | ICS 12.6 µM | N140 8.91 µM | P93_24 5.01 µM | P94_40 7.94 µM | PAD 8.91 µM | PC26 16.9 µM
inactive: FAB9 | JCK

Cc1ccc2nc(N)[nH]c(=O)c2c1Sc1ccncc1
inactive: DIV30 | PC26
active: DFO2036 10 µM | Dd2 11.2 µM | GB4 10.7 µM | JCK 12.6 µM | N140 3.98 µM | P93_24 14.1 µM | P94_40 12.6 µM

CCN(CC)CCNC(C(=O)OCCC(C)C)c1ccccc1 (stereo not given)
active: DIV14 4.26 µM | DIV17 7.57 µM | Dd2 7.08 µM | GB4 7.57 µM | ICS 5.62 µM | P93_24 8.91 µM
inactive: FAB9 | HB3 | JCK | PAD | SC27B

NCCNCCNCCN
not listed: CP335 | P94_40
inactive: all other assays above

CC(C(O)c1ccc(O)cc1)N1CCC(Cc2ccccc2)CC1 (stereo not given)
active: CP335 10.7 µM | DIV14 13.5 µM | DIV17 15.1 µM | Dd2 8.91 µM | GB4 7.57 µM | P93_24 11.2 µM
inactive: FAB9 | PC49

CCOc1nc2cccc(C(=O)O)c2n1Cc1ccc(-c2ccccc2-c2nn[nH]n2)cc1
active: SC27B 11.2 µM
not listed: DIV14 | DIV17 | ICS | DIV30 | ECU | N140 | P94_40 | PC26
inactive: all other assays above

Cc1c(O)cccc1C(=O)N[C@@H](CSc1ccccc1)[C@H](O)CN1C[C@H]2CCCC[C@H]2C[C@H]1C(=O)NC(C)(C)C
inactive: FAB9
active: DIV14 16.9 µM | DIV30 15.1 µM | Dd2 11.2 µM | ECU 11.2 µM | HB3 10 µM | ICS 4.47 µM | N140 7.94 µM | P93_24 8.91 µM | P94_40 10 µM | PAD 10 µM | SC27B 7.94 µM

CCCCN1CCCC[C@H]1C(=O)Nc1c(C)cccc1C
not listed: CP335 | GB4
inactive: all other assays above

NCC(=O)CCC(=O)O
not listed: CP335
inactive: all other assays above

CNCCC(Oc1ccc(C(F)(F)F)cc1)c1ccccc1 (stereo not given)
active: DIV14 3.01 µM | DIV17 6.75 µM | DIV30 6.75 µM | GB4 13.5 µM | ICS 7.94 µM
inactive: DFO2036 | FAB9 | HB3

Nc1ccc(S(=O)(=O)Nc2ccc(Cl)nn2)cc1
inactive: DIV14 | DIV17 | DIV30 | GB4 | ICS | PC26
active: JCK 0.891 µM

CSc1ccc2c(c1)N(CCC1CCCCN1C)c1ccccc1S2 (stereo not given)
active: DIV14 10.7 µM | DIV17 10.7 µM | ECU 11.2 µM | GB4 10.7 µM | ICS 10 µM | P93_24 11.2 µM | P94_40 7.08 µM | PAD 8.91 µM | PC15 10 µM | SC27B 12.6 µM
inactive: HB3

OCc1cc(C(O)CNCCCCCCOCCCCc2ccccc2)ccc1O (stereo not given)
active: GB4 9.53 µM
not listed: CP335 | DIV14 | DIV17 | ICS | P93_24 | DIV30 | PC15 | PC26
inactive: all other assays above

CN(C)CCN(Cc1ccccc1)c1ccccn1
inactive: DFO2036 | ECU | FAB9 | HB3 | JCK | P94_40 | PAD | PC15 | PC49 | SC27B

O=C(O)c1ccccn1
not listed: CP335 | DIV14
inactive: all other assays above

CN1CCN(C2Cc3ccccc3Sc3ccc(Cl)cc32)CC1 (stereo not given)
inactive: DFO2036 | FAB9 | HB3 | JCK | N140 | P94_40 | PC15
active: ICS 12.6 µM

[Cl][In]([Cl])[Cl]
active: DIV30 15.1 µM | Dd2 11.2 µM | ICS 2.51 µM | P93_24 10 µM

COc1ccc2[nH]c(S(=O)Cc3ncc(C)c(OC)c3C)nc2n1 (stereo not given)
active: DIV14 3.38 µM | DIV17 4.78 µM | Dd2 12.6 µM | ECU 6.31 µM | ICS 7.94 µM | N140 6.31 µM | P93_24 7.94 µM | P94_40 8.91 µM | PAD 4.47 µM | PC49 7.94 µM | SC27B 8.91 µM

OCCN1CCN(CCCN2c3ccccc3Sc3ccc(Cl)cc32)CC1
active: CP335 2.56 µM | DIV14 5.73 µM | DIV17 5.1 µM | Dd2 3.55 µM | ECU 3.16 µM | GB4 4.55 µM | ICS 3.98 µM | N140 3.55 µM | P93_24 2.24 µM | PC15 3.16 µM
inactive: DIV30
